# Rows were chosen to be rich in hits. Some 3.1% of all compounds tested hit in one or more screens of this group.
# Nrf2 ARE act = activators of Nrf2 (ARE) signaling. Potency, µM (doses to about 46.1 µM), inactives show at the top dose activation, most hits filed as activators. AREc32 ARE-luciferase reporter (MCF7-derived line), luminescence, 24 h. 410,000 compounds, 0.31% hits; further: potency means the concentration at half of the fitted maximal effect; % of control where 0% means no effect; nearly all actives have a fitted effect of over 65% in size
#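 AREc32 cells carrying an ARE-driven firefly luciferase reporter were seeded at 1000 cells/well in OPTI-MEM with 5% FBS, then exposed to compound for 24 hr at 37 deg C. Luminescence was read with Steady-Glo after 30 min at RT.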
# IL2 activator = activates IL-2 in a cell-based reporter assay; IL-2 activation reporter assay, cell-based qHTS; stimulated with anti-CD3/CD4/CD28 beads; in transgenic mouse T cells; activation, % (series mostly up to about 46 µM); 360,000 compounds, 0.065% hits; in the data active means activation above about 50%; inconclusive means mostly about 30% to 49%; further: 0% is about no effect
#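 Unstimulated transgenic mouse T cells; 60-min compound exposure; bead-based TCR/CD4/CD28 stimulation; 18 h culture, 37 degrees C; dual fluorescence (EGFP, DsRed) plate cytometry.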
# ELG1 DNA repair = ELG1-dependent DNA repair inhibition; Potency, µM (top dose mostly 46.1 µM), inactives show top-dose activity change, negative = inhibition, actives largely listed as inhibitors; HEK293T ELG1-luciferase reporter, luminescence, 16 h; DNA damage induced by 5-fluorouridine; 330,000 compounds, 2.3% hits; AID 504467; further: potency means the concentration at half of the fitted maximal effect; on the % scale 0 is the no-effect control and ±100 the full control effect; nearly all actives have a fitted effect of over 55% in size
#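 Quantitative HTS, concentration-response format. 2,000 cells/well co-treated with 5-fluorouridine and compound, 16 hr in 5% CO2 at 37 °C; ONE-Glo luminescence read after 30 min.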
# BRCA1 expr act = increases BRCA1 expression. AID 624202. 380,000 compounds, 1.1% hits. Potency, µM (top dose mostly 46.1 µM), inactives show at the highest dose activation, hits mostly activators. MCF7-BRCA1-FFLuc reporter, luminescence, 48 h; response scale: scaled: vehicle 0%, 10 µM genistein 100%; further: potency means the concentration at half of the fitted maximal effect; nearly all actives have a fitted effect of over 80% in size
#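 Luminescence from a BRCA1-driven firefly luciferase in MCF7 cells was read after 48 h compound exposure at 37 C. Data normalized against DMSO and a 10microM genistein activation control, then curve-fitted across the titration.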
# ELG1 FLuc counter = luciferase inhibition in cell-free luciferin readout for ELG1 hits | shares compounds with ELG1 DNA repair | cell-free firefly luciferase luminescence counter-screen, ViewLux | AID 624247 | Potency, µM (series often up to 46.1 µM), for the others: at the highest dose activity change, negative = inhibition, usual class: inhibitors | 350 compounds, 3% hits; further: potency means the concentration at half of the fitted maximal effect; on the % scale 0 is the no-effect control and ±100 the full control effect
# ELG1-Luc inh = inhibits ELG1-dependent DNA repair in HEK293T cells, confirmed; shares compounds with ELG1 DNA repair; HEK293T ELG1-luciferase levels, luminescence; cells co-treated with 5-fluorouridine; Potency, µM (top dose mostly 46.1 µM), for inactives: top-dose activity change, negative = inhibition, hits mostly inhibitors; 670 compounds, 68% hits; AID 624248; further: potency means the concentration at half of the fitted maximal effect; on the % scale 0 is the no-effect control and ±100 the full control effect; nearly all actives have a fitted effect of over 55% in size
# ELG1-Luc MMS = confirmation of human ELG1 repair inhibitors, MMS stimulated | HEK293T luciferase-tagged ELG1 level, MMS stimulated | Potency, µM (doses to about 46.1 µM), for inactives: top-dose activity change, negative = inhibition, hits mostly inhibitors | 670 compounds, 53% hits | shares compounds with ELG1 DNA repair | AID 624249; further: potency means the concentration at half of the fitted maximal effect; on the % scale 0 is the no-effect control and ±100 the full control effect; nearly all actives have a fitted effect of over 60% in size
# ELG1 5-FU = confirmation of ELG1 repair inhibitors: viability with 5FU; shares compounds with ELG1 DNA repair; cell viability with 5-FU, ELG1-dependent repair; Potency, µM (doses to about 46.1 µM), without a hit: at the top dose activity change, negative = viability loss, usual class: cytotoxic; 670 tested, under 10 active;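 further: ELG1-luc HEK293T cells cotreated with 5-fluorouridine at 10 µM final; potency means the concentration at half of the fitted maximal effect; viability measured 16 h after compound addition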
# ELG1 MMS viab = confirmation of ELG1 repair inhibitors: viability with MMS; shares compounds with ELG1 DNA repair; Cell viability with MMS, ELG1-dependent DNA repair; Potency, µM (series often up to 46.1 µM), without a hit: at the highest dose activity change, negative = viability loss, usual class: cytotoxic; 670 compounds, 33% hits; AID 624251;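 further: ELG1-luc HEK293T cells co-treated with 10 µM MMS; potency means the concentration at half of the fitted maximal effect; viability read 16 h after compound addition; on the % scale 0 is the no-effect control and ±100 the full control effect; nearly all actives have a fitted effect of over 60% in size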
# ELG1 unstim viab = unstimulated viability counter-screen for ELG1 repair hits; 900 compounds, 8% hits; Potency, µM (series often up to 45.9 µM), for inactives: at the top dose activity change, negative = loss of viability, actives largely listed as cytotoxic; shares compounds with ELG1 DNA repair; cell viability counter-screen, unstimulated, luminescence; AID 624252;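 further: potency means the concentration at half of the fitted maximal effect; compound exposure lasted 16 hours before reading; on the % scale 0 is the no-effect control and ±100 the full control effect; nearly all actives have a fitted effect of over 55% in size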
# FLuc enzyme = inhibits purified firefly luciferase, counter-screen for ELG1 hits. shares compounds with ELG1 DNA repair. Potency, µM (doses to about 57.5 µM), inactives show top-dose activity, negative = inhibition, usual class: inhibitors. 350 compounds, 10% hits. AID 624253. purified firefly luciferase, luminescence counter-screen; further: potency means the concentration at half of the fitted maximal effect; on the % scale 0 is the no-effect control and ±100 the full control effect
# * hit, by the source's call; u = inconclusive; x = not tested or not shown. Unless noted, the call rests on the fitted dose curve; in most records, active means well fitted curve in the direction sought with a large enough effect; inconclusive means small, poorly fitted or top-dose-only effect, or another doubt; inactive means no such curve, though single readings can be large; an effect the other way counts as inactive or inconclusive.
SMILES,Nrf2 ARE act,IL2 activator,ELG1 DNA repair,BRCA1 expr act,ELG1-Luc inh,ELG1-Luc MMS,ELG1 5-FU,ELG1 MMS viab,ELG1 unstim viab,others
CCOc1ccc(C(C(=O)NCC2CCCO2)N(Cc2cccs2)C(=O)c2snc(C(N)=O)c2N)cc1 (centres undefined),-1%,-4,4.6µM*,-27%,7.9µM*,7.9µM*,-12%,u,u,
Cc1cc2nn(-c3ccc(F)cc3)nc2cc1NC(=O)c1cccc([N+](=O)[O-])c1C,-1%,x,x,-2%,x,x,x,x,x,
CCOC(=O)c1cccc(NC(=O)c2cc3ccccn3n2)c1,-3%,x,x,x,x,x,x,x,x,
Cc1ccc2nc(-c3ccc(C)c(NC(=O)COc4ccc(Br)cc4)c3)oc2c1,x,x,x,23%,x,x,x,x,-1%,ELG1 FLuc counter=68%;FLuc enzyme=u
CCn1cc(C(=O)N2CCN(c3cccc(C)c3C)CC2)c2cc(OC)c(OC)cc2c1=O,8%,x,x,-9%,x,x,x,x,x,
CSCCC(c1nc2ccccc2[nH]1)n1c(-c2ccc(C)cc2)nc2ccccc21 (centres undefined),x,0,x,x,x,x,x,x,x,
CC(C)CN(C)c1ccc(/C=C2\C=Cc3ccccc32)cc1,x,x,x,17%,x,x,x,x,u,
Cc1[nH]nc2ncc(C(=O)c3ccccc3O)cc12,2%,3,2.5µM*,12%,3.5µM*,10µM*,u,u,-8%,
Cc1ccc(Cn2ccc(NC(=O)c3nn(C)cc3[N+](=O)[O-])n2)cc1,8%,-3,u,-29%,u,u,-1%,0%,-7%,
COc1cccc(-c2cc(NCc3cccs3)ncn2)c1,x,x,x,x,x,x,x,x,-3%,ELG1 FLuc counter=67%;FLuc enzyme=3.7µM*
CCOc1ccc(C(=O)Nc2ccccc2N2CCN(C(=O)c3ccccc3)CC2)cc1[N+](=O)[O-],3%,-2,4.6µM*,-36%,6.3µM*,u,6%,-1%,-15%,
CCOC(=O)c1c(C)[nH]c(C)c1S(=O)(=O)N1CCCC(C(=O)Nc2ccc(C)c(N(C)C)c2)C1 (centres undefined),1%,x,x,-34%,x,x,x,x,x,
CCOC(=O)c1cc(-c2ccc(C#N)cc2)nc2c1c(C)nn2CCC#N,-1%,0,u,-15%,x,x,x,x,x,
COc1ccccc1NC(=O)c1cc2c(CO)cnc(C)c2oc1=Nc1ccc(OC)c(OC)c1,0%,-2,2.9µM*,-31%,0.89µM*,u,u,u,u,
COc1cc2c3nnc(-c4ccc(F)cc4)c-3cn(Cc3ccc(F)cc3)c2cc1OC,19%,u,u,-11%,x,x,x,x,x,
Cc1ccccc1-c1nnc(SCC(=O)Nc2cccnc2Cl)o1,0%,-1,u,-53%,x,x,x,x,25µM*,
CCOc1ccc(CCNc2nc3c(c(=O)n(C)c(=O)n3C)n2CC)cc1OCC,-1%,-1,u,-76%,14µM*,11µM*,4%,-18%,-7%,ELG1 FLuc counter=-11%;FLuc enzyme=1%
O=C(Nc1ccncc1)C1CC1c1ccccc1 (centres undefined),0%,-2,0.15µM*,-22%,u,14µM*,-1%,16µM*,-2%,ELG1 FLuc counter=0%;FLuc enzyme=-5%
CS(=O)(=O)N(CC(=O)Nc1ccc2c(c1)OCO2)c1ccccc1,0%,-1,10%,25%,x,x,x,x,x,
CC(NC(=O)C1CCCC1)C1CC2CCC1C2 (centres undefined),0%,-2,4.1µM*,3%,20%,u,4%,-5%,9%,
COc1ccc(O)c(CNn2c(-c3ccc(Br)cc3)nc3ccccc3c2=O)c1,17%,-3,u,-47%,x,x,x,x,x,
CCN(CC)C(=O)c1ccc2c3c(cccc13)C(=O)N(CCc1ccc(OC)c(OC)c1)C2=O,2%,0,4.6µM*,-65%,11µM*,10µM*,u,22µM*,25µM*,
CC(C)(C)C(=O)Nc1cccc(C(=O)OCc2cc(=O)n3nc(C4CC4)sc3n2)c1,4%,x,x,x,x,x,x,x,x,
COc1ccccc1CCNC(=O)C(=O)NCC(c1ccco1)S(=O)(=O)c1ccc(F)cc1 (centres undefined),0%,x,x,x,x,x,x,x,x,
COc1ccc(Nc2ncc3c(n2)CCN(Cc2cccc(F)c2F)C3)c(OC)c1,-1%,x,x,x,x,x,x,x,x,
SMILES,Nrf2 ARE act,IL2 activator,ELG1 DNA repair,BRCA1 expr act,ELG1-Luc inh,ELG1-Luc MMS,ELG1 5-FU,ELG1 MMS viab,ELG1 unstim viab,others
O=C(CNC(=O)c1cccc(F)c1)N/N=C/c1ccc([N+](=O)[O-])s1,0%,0,2.9µM*,-73%,u,10µM*,-3%,14µM*,-4%,
COc1cccc(-n2c(SCC(=O)N3CCc4ccccc43)nc3c([nH]c4ccccc43)c2=O)c1,-1%,x,x,-26%,x,x,x,x,x,
COc1ccccc1OCc1ccc(C(=O)N(C)C)o1,3%,0,u,93%,x,x,x,x,x,
CN(CC(=O)Nc1ccccc1Cl)CC(=O)Nc1sc2c(c1C(N)=O)CCC2,1%,-3,4.6µM*,-42%,16µM*,u,10%,-5%,u,
CCCN1Cc2cccc(C(=O)Nc3ccc(OC)cc3OC)c2C1=O,1%,x,x,x,x,x,x,x,x,
CN(C)C(=O)c1ccc2c(c1)N(CC(=O)NCc1ccc(F)cc1)C(=O)C1CCCCN21 (centres undefined),1%,x,x,x,x,x,x,x,x,
C=CCNc1nc(NCCN2CCOCC2)nc(OC)n1,0%,-1,3%,-1%,x,x,x,x,x,
COc1cccc(CCNC(=O)c2ccc(Cn3c(SCc4ccccc4)nc4cccnc43)cc2)c1,3%,x,x,x,x,x,x,x,x,
CCc1ccccc1NC(=O)Cn1ccn(-c2cc(C)cc(C)c2)c(=O)c1=O,-4%,x,x,x,x,x,x,x,x,

# High-throughput results (PubChem)
